{"source": "ChEMBL document CHEMBL3988442", "about": "“University of Dundee, Small-Polar-MMV Screening Library” (2021)", "note": "In all, about 48,000 compounds went through this assay and about 13,000 (27%) showed an effect of 50% or more. The list shows a part of the results.", "data": [{"system": "Wolbachia pipientis", "test": "Anti-Wolbachia Cell-Based Screen", "assay_type": "functional", "set-up": "scale not given: in the data most compounds retested in dose-response had high values", "settings": "5 µM", "units": {"Percent Effect": "%"}, "values": [{"smiles": "Cc1cc(C)c(CNC(=O)NCCNc2cnccn2)c(=O)[nH]1", "Percent Effect": 6.343}, {"smiles": "CC(C)N(C)C(=O)c1coc(CN2CCN(c3ccccc3F)CC2)n1", "Percent Effect": -13.9}, {"smiles": "Cc1ccc(N2CC[C@H]3C[C@H](C(=O)NCc4ccco4)O[C@H]3C2)nn1.O=C(O)C(F)(F)F", "Percent Effect": 108.4}, {"smiles": "Cc1ccc(N2CC[C@H]3OCC[C@@]3(C(=O)N3CCCC3)C2)nn1", "Percent Effect": 99.3}, {"smiles": "O=C1CC(c2ccc(C(=O)O)cc2)c2ncn(-c3cccc(F)c3)c2N1", "note": "(centres undefined)", "Percent Effect": 4.592}, {"smiles": "Cc1cc(OCC(=O)N2CCCC(c3ccn[nH]3)C2)no1", "note": "(centres undefined)", "Percent Effect": 1.786}, {"smiles": "Cc1cc(S(=O)(=O)N2CCC(N3CCC(O)C3)CC2)c(Cl)cc1Cl", "note": "(centres undefined)", "Percent Effect": -12.47}, {"smiles": "O=C(C1CCCC1)N1CC2(CCNC2)OCc2ccccc21", "note": "(centres undefined)", "Percent Effect": 106}, {"smiles": "Brc1ccc(C2(CNCc3cc[nH]c3)CCOCC2)cc1", "Percent Effect": 10.2}, {"smiles": "Cc1cscc1C(=O)NC1CC(=O)N(C(C)C)C1=O", "note": "(centres undefined)", "Percent Effect": -19.94}, {"smiles": "COc1cccc(CNC(=O)Nc2ccc3[nH]nnc3c2)c1OC", "Percent Effect": -10.07}, {"smiles": "CN1CCN(C(=O)c2ccnc(N3CCOC(C(F)(F)F)C3)c2)CC1", "note": "(centres undefined)", "Percent Effect": 130.4}, {"smiles": "CC(=O)N1C[C@H]2C3(CCN(S(C)(=O)=O)CC3)CC[C@@]2(C(=O)N(C)C)C1", "Percent Effect": -15.61}, {"smiles": "c1cncc(NCCNC2CCSC2)c1", "note": "(centres undefined)", "Percent Effect": 14.04}, {"smiles": "Cn1cccc1C(O)CNS(=O)(=O)Cc1ccccc1", "note": "(centres undefined)", "Percent Effect": -5.113}, {"smiles": "Cc1cnn(CC2CCN(CC(O)COc3ccccc3)CC2)c1", "note": "(centres undefined)", "Percent Effect": 7.728}, {"smiles": "Cc1cnn(CC2CN(Cc3cccc(C(=O)N(C)C)c3)CCO2)c1", "note": "(centres undefined)", "Percent Effect": 5.735}, {"smiles": "CC(C)c1ccc(-n2cc(O)c(C(=O)O)n2)cc1", "Percent Effect": 3.312}, {"smiles": "CCS(=O)(=O)N1CCOC2(CCCN(c3cnccn3)C2)C1.O=C(O)C(F)(F)F", "note": "(centres undefined)", "Percent Effect": -12.03}, {"smiles": "CCN(CC)C(=O)c1nc2c(s1)CCN(C(=O)Nc1ccccc1)CC2", "Percent Effect": 97.77}, {"smiles": "Cc1noc(C)c1-c1cc(CCC2CN(C(=O)CN)CCO2)ncn1", "note": "(centres undefined)", "Percent Effect": 152}, {"smiles": "OCCc1cc(CC2(NCc3ccc(C(F)(F)F)cc3)COC2)no1", "Percent Effect": 1.711}, {"smiles": "CC(C)(C)c1cc(C[C@H]2CNCC[C@H]2CC(=O)NCc2cccs2)no1", "Percent Effect": 1.711}, {"smiles": "CN(C)CCN(C)S(=O)(=O)Cc1ccc(Br)cc1", "Percent Effect": -1.249}, {"smiles": "Cc1ccc(CN2CC[C@@H]3CN(S(C)(=O)=O)CCO[C@@H]3C2)o1", "Percent Effect": -7.086}, {"smiles": "CCS(=O)(=O)N1C[C@@H](O)[C@H](Oc2cccc(F)c2)C1", "Percent Effect": 115.8}, {"smiles": "CCCS(=O)(=O)N1CCC2(CC1)CC(=O)N(Cc1cc(F)cc(F)c1)C2", "Percent Effect": 128.2}, {"smiles": "CN(C)CCN1C(=O)C[C@@H]2[C@@H]1CCN2S(=O)(=O)c1ccccc1.O=C(O)C(F)(F)F", "Percent Effect": -18.17}, {"smiles": "Cn1cc(C2CCCN2C(=O)Cn2ccc3ccccc32)cn1", "note": "(centres undefined)", "Percent Effect": 10.33}, {"smiles": "COc1cc(N2C[C@@H]3COC[C@@H](Cc4nc(C)no4)[C@@H]3C2)ncn1", "Percent Effect": 118.7}, {"smiles": "Cc1cc2c(cc1C)C(NCc1nnc3n1CCCCC3)CCCO2", "note": "(centres undefined)", "Percent Effect": 3.518}, {"smiles": "Cc1ccc([C@@H]2CN(S(=O)(=O)c3ccccc3)C[C@H]2N(C)C)cc1", "Percent Effect": -8.566}, {"smiles": "CN(C)C(=O)C1CCCN(C(=O)c2ccccc2-n2cc(CN)cn2)C1", "note": "(centres undefined)", "Percent Effect": 125.8}, {"smiles": "CCCN1CCCn2nc(CNC(=O)CCc3scnc3C)cc2C1", "Percent Effect": 1.883}, {"smiles": "COCC1c2c(cnn2CC2CC2)CCN1Cc1cccs1.O=C(O)C(F)(F)F.O=C(O)C(F)(F)F", "note": "(centres undefined)", "Percent Effect": -10.1}, {"smiles": "CN(C)Cc1nn(C)c2c1CCN(C(=O)CC1CC1)C2.O=C(O)C(F)(F)F", "Percent Effect": 5.365}, {"smiles": "CC(C)(C)OC(=O)NC1(c2noc(-c3ccoc3)n2)CCC1", "Percent Effect": -12.02}, {"smiles": "CCC[C@@H]1CN(Cc2cc(OC)c3c(c2)OCO3)C[C@H]1C(=O)O", "Percent Effect": 0.814}, {"smiles": "CCCNC(=O)N1CCc2ccc(S(=O)(=O)N3CCCC3)cc2C1", "Percent Effect": -4.985}, {"smiles": "Cc1cccc(NCc2nn(C)c(=O)[nH]2)c1", "Percent Effect": -1.788}, {"smiles": "CCn1cc(C(=O)NCC(C)(CC)N2CCOCC2)c2ccccc21", "note": "(centres undefined)", "Percent Effect": 6.626}, {"smiles": "CC(c1nc(C2CC2)no1)N1CCN(CCCN2CCCC2=O)CC1", "note": "(centres undefined)", "Percent Effect": 95.99}, {"smiles": "Cc1cc(C)cc(C(=O)Nc2ccc(CC3CC(=O)NC3=O)cc2)c1", "note": "(centres undefined)", "Percent Effect": -7.063}, {"smiles": "CCCc1nc(CN(CC)C(=O)c2ccc3ncsc3c2)no1", "Percent Effect": -3.567}, {"smiles": "CN(CCc1ccncc1)CC1CCCN1c1cccnn1", "note": "(centres undefined)", "Percent Effect": 116.4}, {"smiles": "CC(=O)NCC(=O)N1CCC2(CC1)NC(=O)CC2c1cnn(C)c1", "note": "(centres undefined)", "Percent Effect": 117.4}, {"smiles": "Cn1ccnc1-c1cnn(CC(=O)Nc2ccnn2C)c1", "Percent Effect": -5.253}, {"smiles": "CC(NCCc1nccn1Cc1ccccc1)c1cccs1", "note": "(centres undefined)", "Percent Effect": 7.205}, {"smiles": "Cc1ncsc1-c1nnc(C2CCN(Cc3ccccc3Cl)CC2)o1", "Percent Effect": 122.3}, {"smiles": "CNS(=O)(=O)c1ccc(C(=O)NC2CCc3nc(C)cn3C2)o1", "note": "(centres undefined)", "Percent Effect": -2.01}, {"smiles": "COCC(=O)N1CC[C@@H]2CN(Cc3cccc(Cl)c3)S(=O)(=O)[C@@H]2CC1", "Percent Effect": -12.94}, {"smiles": "CCOCC(=O)NCC(CC)(OC)c1ccccc1", "note": "(centres undefined)", "Percent Effect": 1.259}, {"smiles": "O=C(NCCOc1ccc2c(c1)OCO2)C1CC(=O)N(C2CC2)C1", "note": "(centres undefined)", "Percent Effect": 106.6}, {"smiles": "CCC(CC)(CCCNC(=O)c1c(C)noc1C)C1OCCO1", "Percent Effect": -3.207}, {"smiles": "Cc1ccc(NC2CCN(C(=O)CCc3ccccc3)CC2)nn1", "Percent Effect": 109.9}, {"smiles": "CCC(CNC(=O)Cc1cc(C)on1)Oc1cccc(F)c1", "note": "(centres undefined)", "Percent Effect": 6.278}, {"smiles": "O=C(O)C(F)(F)F.O=C(c1nc2c(o1)CN(CC1CCC1)C2)N1CCCC1", "Percent Effect": 1.201}, {"smiles": "CCc1nc(NCC2CCCN(C(=O)C3CC3)C2)c2cnn(C)c2n1", "note": "(centres undefined)", "Percent Effect": 149.3}, {"smiles": "Cc1nc(CN2CCCC(CCc3c(F)cccc3F)C2)c[nH]1", "note": "(centres undefined)", "Percent Effect": 27.92}]}]}
